Source: PubChem
Shown are actives, neighbours in structure and some others; about 3.3% of the full set was active somewhere.
14-3-3 Bad PPI – inhibitors of 14-3-3 zeta/Bad binding, primary screen, biochemical, TR-FRET, bovine 14-3-3 zeta | 14-3-3 protein zeta/delta (Bos taurus), P63103 | TR-FRET 14-3-3zeta/Dy647-pBad peptide displacement, 1 h | inhibition, % at 21.7 µM | actives 0.71% (n = 220,000) | AID 781, 2007;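 active = inhibition above about 70%, limit read from the data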
Bim-Mcl-1 – inhibitors of Bim peptide binding to Mcl-1, primary screen, biochemical, bead-based flow cytometry, multiplex; Bim peptide-Mcl-1 binding; inhibition, % at 10 µM; actives 0.1% (n = 190,000); in the data active = inhibition above about 40%
Mcl1-Bid inh – Mcl-1/Bid binding inhibitors, primary screen, biochemical, TR-FRET, 1536-well; TR-FRET Mcl-1/Bid-Dy647 peptide binding; inhibition, % at 21.7 µM; actives 0.97% (n = 220,000);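 active = compounds that cut the binding signal by more than half at the single screening dose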;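 note: His-tagged Mcl-1 with europium anti-His antibody binding Bid BH3 peptide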
Mcl1 Noxa PPI – Mcl-1/Noxa binding inhibitors, primary screen, biochemical, TR-FRET, 1536-well. TR-FRET Mcl-1/Noxa peptide binding, 2 h. actives 1.5% (n = 220,000). AID 1022, 2008. inhibition, % at 21.7 µM;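 active = compounds that cut the protein-peptide binding signal by more than 50% relative to plate controls in a single-dose test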;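 note: His-tagged Mcl-1 with rhodamine Noxa BH3 peptide and terbium anti-His antibody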
NCF1 inh – p47phox/p22phox peptide binding inhibitors, primary screen, biochemical, uHTS, NADPH oxidase regulatory subunit | inhibition, % at 24.7 µM | Neutrophil cytosol factor 1 (Homo sapiens), P14598 | fluorescence polarization, 2 h | actives 0.53% (n = 220,000)
eIF4E 4G PPI – eIF4E–eIF4G protein interaction inhibitors, primary screen, biochemical, uHTS, TR-FRET, eIF4GI fragment | Eukaryotic translation initiation factor 4E (Mus musculus) + Eukaryotic translation … | TR-FRET eIF4E-eIF4GI(517-606) binding, 2 h | inhibition, % at 21.7 µM | actives 0.37% (n = 220,000)
Of the large screens only hits and unclear results are named; the others gave an inactive call; [ ] = another dose, or the depositor's remark.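 Rule for the calls, unless noted: active = inhibition above about 30% (limit read from the data); inactive = the rest.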

O=C(c1cccc([N+](=O)[O-])c1)N1CCN(Cc2ccc3c(c2)OCO3)CC1	none
COc1ccccc1/C=C/C=N/n1c(-c2ccc(C)cc2)n[nH]c1=S	none
O=C(O)CCC(=O)N1N=C(c2ccco2)CC1c1cccs1 (centres undefined)	none
Cc1ccc(OCc2nnc(SCC(=O)NCc3ccco3)n2C)cc1	none
Cc1ccc(OCC(=O)NNC(=O)C2CCCO2)c(C)c1 (centres undefined)	none
C(=N\Nc1nc(Nc2ccccc2)nc(N2CCCCC2)n1)/c1ccco1	NCF1 inh 135
Oc1c(Cl)cc(Cl)cc1CNn1cnnc1	none
COc1ccc(/C=C2\SC(=O)N(CC(=O)NNC(=O)c3ccccc3O)C2=O)cc1	Mcl1 Noxa PPI 52.6
CCCN1C(=O)/C(=c2\s/c(=C3\C=Cc4ccccc4N3CC)c(=O)n2-c2ccccc2)SC1=S	NCF1 inh 70.3
CCN(CC)C(=O)CNC(=O)Cc1ccc(Cl)cc1	none
COc1cc(/C=N/NC(=O)COc2ccc(-n3cnnn3)cc2)ccc1OCC(N)=O	none (no result: Bim-Mcl-1)
O=C(CSc1nnc(SCc2ccc(Cl)cc2)s1)N/N=C/c1c[nH]c2ccccc12	14-3-3 Bad PPI 90[fluorescence artefact?], Mcl1-Bid inh 92, Mcl1 Noxa PPI 65, NCF1 inh 43
COc1ccc(C2CC(c3cccs3)=NN2C(=O)COC(=O)c2cncc(Br)c2)cc1OC (centres undefined)	none
COc1cc(C(=O)Nc2ccc(Br)cc2C(=O)c2cc(OC)c(OC)c(OC)c2)cc(OC)c1OC	none
O=c1[nH]c2ccccc2n2c(=S)[nH]nc12	none (no result: Bim-Mcl-1)
CCc1nc(NC(C)C)c2oc3ccccc3c2n1	14-3-3 Bad PPI 76
Cc1ccc(S(=O)(=O)Nc2ccc(N=Nc3ccc(O)cc3)cc2)cc1	Mcl1 Noxa PPI 53
COc1ccccc1C(CC(=O)Nc1ccc(C)c(C)c1)c1ccc(OC(C)C)cc1 (centres undefined)	Mcl1 Noxa PPI 55.2
Cc1cc(C)nc(/N=C(\N)N2CCCCCC2)n1	none
COc1cc2c(cc1OC)C(c1cccs1)N(C(=S)NC(C)C)CC2 (centres undefined)	none
Cc1cc(C)cc(-n2cc(C(=O)O)c(=O)cc2C)c1	none
CC(C)CCOc1ccc(/C=C2\CCn3c2nc2cc(C(=O)O)ccc2c3=O)cc1	Mcl1 Noxa PPI 78
COc1cccc(N=Nc2c(N)[nH]n3c(=O)cc(-c4ccccc4)nc23)c1	Mcl1-Bid inh 56
Cc1cc(Nc2ccccc2C(=O)O)n(-c2ccc([N+](=O)[O-])cc2)n1	none (no result: Bim-Mcl-1)
CCOc1ccccc1NC(=O)N1CCC(NC(=O)c2cccc(C)c2)CC1	14-3-3 Bad PPI 80.0[fluorescence artefact?], eIF4E 4G PPI 56.0
CN1CCc2cc(Cl)c(O)cc2[C@@H](c2ccccc2)C1	none
CC(Nc1ccc(N2CCOCC2)cc1)C(=O)N1c2ccccc2CC1C (centres undefined)	14-3-3 Bad PPI 84 (no result: Bim-Mcl-1)
O=C(O)CCN1C(=O)/C(=C\c2ccc(-c3nc4ccccc4s3)o2)SC1=S	Mcl1-Bid inh 95, Mcl1 Noxa PPI 102
O=C(O)CC1(CC(=O)Nc2cc3ccccc3cn2)CCCCC1	none (no result: Bim-Mcl-1)
COc1ccc(-c2ccc(C#N)c(SCC(=O)Nc3sc4c(c3C#N)CCC4)n2)cc1OC	14-3-3 Bad PPI 92[fluorescence artefact?], Mcl1-Bid inh 73, NCF1 inh 34
COc1ccc(CCn2c(=N)c(C(=O)NCc3ccco3)cc3c(=O)n4ccccc4nc32)cc1	Mcl1 Noxa PPI 68
CCOC(=O)c1c(NC(=O)CSc2nnnn2-c2ccc(OC)cc2)sc(C)c1C	eIF4E 4G PPI 30
O=C(CSc1nc2ncc(Cl)cc2[nH]1)N(Cc1ccccc1)C1CCS(=O)(=O)C1 (centres undefined)	none
CC(c1ccon1)N(C)Cc1cn(C)nc1-c1cccc(Cl)c1 (centres undefined)	none
Cc1ccccc1Nc1nnc(SCC(=O)NCc2ccco2)s1	Mcl1 Noxa PPI 61
O=c1oc2cc(O)ccc2c2oc3cc(O)ccc3c12	Mcl1 Noxa PPI 55
COc1cc(C2C(C#N)=C(N)Oc3cc(O)ccc32)cc(OC)c1OC (centres undefined)	Mcl1-Bid inh 60
COc1ccc(NC(=O)CN(C)CC(=O)Nc2ccccc2SC)cc1	Mcl1-Bid inh 51.3
Cc1nn2cc(-c3cccc(Cl)c3)cnc2c1Br	none
Cc1nc(N2N=C(c3ccc(Cl)cc3)CC2c2ccco2)sc1C(=O)N(C)C (centres undefined)	none
Cc1nc(NCCc2cnc[nH]2)c2oc3ccccc3c2n1	none (no result: 14-3-3 Bad PPI, Mcl1-Bid inh, Mcl1 Noxa PPI, NCF1 inh, eIF4E 4G PPI)
CCCOC(=O)c1ccc(OCC(O)CN2CCN(C(=O)c3ccccc3)CC2)cc1 (centres undefined)	eIF4E 4G PPI 34
C=CC(C)n1c(Br)nc2c1c(=O)[nH]c(=O)n2C (centres undefined)	none
COc1ccc(C(=O)/C=C/C(=O)N(Cc2ccccc2)C(C(=O)NC2CCCCC2)c2ccncc2)c(O)c1 (centres undefined)	none
O=C(COC(=O)CCCc1c[nH]c2ccccc12)Nc1ccc2c(c1)OCO2	Mcl1 Noxa PPI 55.6
N#Cc1ccsc1NC(=O)CSc1ncnc2ccccc12	Mcl1 Noxa PPI 68
O=C1c2ccccc2C(=O)N1/N=C/c1ccc(O)c(O)c1	Mcl1 Noxa PPI 71.6
CCCC1COC(Cn2cncn2)(c2ccc(C)cc2)O1 (centres undefined)	14-3-3 Bad PPI 88
COc1ccc(-n2nnnc2SCC(=O)NCc2ccco2)cc1OC	none
COc1cccc(C(=O)Nc2cc(Cl)c(O)c(Cl)c2)c1	Mcl1 Noxa PPI 98 (no result: Bim-Mcl-1)
CC(C)COC(=O)C1C(=O)CC(C)(O)C(C(=O)OCC(C)C)C1c1cccnc1 (centres undefined)	none
O=C(c1ccc2c(c1)C(=O)N(CCCO)C2=O)c1ccc2c(c1)C(=O)N(CCCO)C2=O	none
O=C(O)c1cnn2c(-c3ccc(F)cc3)ccnc12	none
COc1ccc(-c2nc(-c3ccc(Br)o3)no2)cc1OC	Mcl1-Bid inh 56
Cc1ccc(S(=O)(=O)N2CCCCC2)cc1NC(=O)c1ccccn1	none (no result: Bim-Mcl-1)
Cc1cc(C)cc(C(=O)Nc2ccc(N3CCCC3)cc2)c1	Mcl1 Noxa PPI 67
N#CCCN(Cc1cccnc1)C(=S)Nc1ccccc1Cl	NCF1 inh 36.6
O=C(COc1ccc(Cl)cc1)Nc1ccc(Cl)cn1	14-3-3 Bad PPI 81.6
